Assay results: PubChem BioAssay (NCATS)
“And” between values parts separate entries of the source, which are not always exact repeats. Equal entries are not always repeated. Results filed as inconclusive are left out. The source holds several records for some structures; these can differ, active in one and inactive in another. The source made the active and inactive calls. The call rests on the fitted dose curve; in most records, active means well fitted inhibition curve with a large enough effect; inconclusive means small, poorly fitted or top-dose-only effect; inactive means flat fitted curve, though single readings scatter.

Tests used:
CRL-7250 = normal cell line; assay: Cytotoxic Profiling of Annotated Libraries Using Quantitative High-Throughput Screening (AID 1296008); conditions: Five cell lines viability, CellTiter-Glo ATP luminescence, 48-72 h; max response: hits give low values; further: potency means the concentration at half of the fitted maximal effect; on max response: on the % scale 0 is the no-effect control and ±100 the full control effect
In short: (§1)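 Cells exposed to compounds for 48 or 72 hr at 37 degrees Celsius. Viability read as ATP-coupled luminescence with CellTiter-Glo after 10 min at room temperature.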

NIH3T3 = assay: as above; conditions: Five cell lines viability, CellTiter-Glo ATP luminescence, 48-72 h; max response: hits give low values
In short: as §1

MCC-13 = assay: qHTS assay to identify novel small-molecules to repurpose for Merkel cell carcinoma treatment (AID 1296009); conditions: MCC and control cell lines, CellTiter-Glo viability, 72 h; series mostly up to 46 µM; further: potency means the concentration at half of the fitted maximal effect
In short: (§2)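 Dose-response viability screen; 72 hr exposure at 37 degree celsius; CellTiter-Glo added, 10 min room temperature, luminescence read; RLUs scaled between no-cell and DMSO wells.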

MCC-26 = assay: as above; conditions: MCC and control cell lines, CellTiter-Glo viability, 72 h; series mostly up to 46 µM
In short: as §2

HEK293 = assay: Cytotoxic Profiling of Annotated Libraries Using Quantitative High-Throughput Screening (AID 1296008); conditions: Five cell lines viability, CellTiter-Glo ATP luminescence, 48-72 h; max response: hits give low values; further: potency means the concentration at half of the fitted maximal effect; on max response: on the % scale 0 is the no-effect control and ±100 the full control effect
In short: as §1

HaCat [1] = assay: as above; conditions: Five cell lines viability, CellTiter-Glo ATP luminescence, 48-72 h; max response: hits give low values
In short: as §1

KB-3-1 = assay: as above; conditions: Five cell lines viability, CellTiter-Glo ATP luminescence, 48-72 h; max response: hits give low values
In short: as §1

HACAT [2] = assay: qHTS assay to identify novel small-molecules to repurpose for Merkel cell carcinoma treatment (AID 1296009); conditions: MCC and control cell lines, CellTiter-Glo viability, 72 h; at 44.8 µM (top of the series) unless noted; further: potency means the concentration at half of the fitted maximal effect
In short: as §2

P93_24 = assay: qHTS profiling for inhibitors of Plasmodium falciparum proliferation (AID 504749);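 further: 0% = DMSO vehicle and full inhibition = artemisinin control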; conditions: P. falciparum in erythrocytes, SYBR Green DNA, 72 h; series mostly up to 28.7 µM
In short: (§3)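 Each compound contacts P. falciparum-infected red blood cells for 72 h at 37 C; lysis buffer (Tris, EDTA, saponin, Triton X, SYBR Green I) is added and fluorescence measured next morning; values normalized to controls.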

PC15 = assay: as above; conditions: P. falciparum in erythrocytes, SYBR Green DNA, 72 h; series mostly up to 28.7 µM
In short: as §3

PC26 = assay: as above; conditions: P. falciparum in erythrocytes, SYBR Green DNA, 72 h; series mostly up to 28.7 µM
In short: as §3

PC49 = assay: as above; conditions: P. falciparum in erythrocytes, SYBR Green DNA, 72 h; series mostly up to 28.7 µM
In short: as §3

SC27B = assay: as above; conditions: P. falciparum in erythrocytes, SYBR Green DNA, 72 h; series mostly up to 28.7 µM
In short: as §3

TAB109 = assay: as above; conditions: P. falciparum in erythrocytes, SYBR Green DNA, 72 h; series mostly up to 28.7 µM
In short: as §3

TAB113 = assay: as above; conditions: P. falciparum in erythrocytes, SYBR Green DNA, 72 h; series mostly up to 28.7 µM
In short: as §3

TAB165 = assay: as above; conditions: P. falciparum in erythrocytes, SYBR Green DNA, 72 h; series mostly up to 28.7 µM
In short: as §3
Further: nearly all actives have a fitted effect of over 60% in size.

CC[C@]1(O)C[C@@H]2CN(CCc3c([nH]c4ccccc34)[C@@](C(=O)OC)(c3cc4c(cc3OC)N(C=O)[C@@H]3C45CCN4CC=C[C@](CC)([C@H]45)[C@@H](OC(C)=O)[C@]3(O)C(=O)OC)C2)C1 (stereo partly drawn)
inactive: max response (CRL-7250) -20.2% | max response (NIH3T3) -0.0535% | Potency (MCC-13) | Potency (MCC-26)

CN[C@@H](C)C(=O)N[C@H]1CN(C(=O)CC(C)C)CC[C@H]2CC[C@@H](C(=O)NC(c3ccccc3)c3ccccc3)N2C1=O
active: Potency (HaCat [1]) 16.6 µM and 23.1 µM
inactive: max response (HEK293) -1.1% | max response (KB-3-1) 2.72% and 0.688% | Potency (MCC-13) | Potency (MCC-26)

COc1cc(N2CCC(N3CCN(C)CC3)CC2)ccc1Nc1ncnc(Nc2ccccc2S(=O)(=O)C(C)C)n1
active: Potency (HEK293) 14.6 µM | Potency (HaCat [1]) 7.31 µM | Potency (KB-3-1) 8.33 µM | Potency (MCC-26) 11.8 µM

COc1ccc(-n2c(C)c([N+](=O)[O-])c3ccc(O)cc32)cc1
inactive: max response (HEK293) -7.19% | max response (HaCat [1]) -25.5% | max response (KB-3-1) -1.9% | max response (NIH3T3) 4.92% | Potency (MCC-13) | Potency (MCC-26)

CC[C@H]1OC(=O)[C@H](C)C(=O)[C@H](C)[C@@H](O[C@H]2O[C@H](C)C[C@H](N(C)C)[C@@H]2O)[C@](C)(OC)C[C@@H](C)C(=O)[C@H](C)[C@H]2N(CCCCn3cnc(-c4cccnc4)c3)C(=O)O[C@]12C
inactive: max response (CRL-7250) -7.01% | max response (HaCat [1]) -0.424% | max response (KB-3-1) 2.84% | Potency (MCC-13) | Potency (MCC-26)

Cc1cc(OCCCc2c(C(=O)O)n(Cc3cccnc3)c3c(-c4c(COc5ccc(N6CCN([S+](C)(=O)[O-])CC6)cc5)nn(C)c4C)cccc23)cc(C)c1Cl
inactive: max response (CRL-7250) -16.6% | max response (HaCat [1]) -19.1% | max response (NIH3T3) -3.92% | Potency (MCC-13) | Potency (MCC-26)

O=C(Nc1ccccc1Br)N[C@@H]1CCN(c2ccc(C(F)(F)F)cn2)C1
inactive: max response (CRL-7250) -5.42% | max response (HaCat [1]) 4.65% | max response (NIH3T3) -2.32% | Potency (MCC-13) | Potency (MCC-26)

Cc1ccc(C(C)(O)c2nc3ccccc3s2)c(C)c1 (stereo not drawn)
inactive: max response (CRL-7250) 0.7% | max response (KB-3-1) 4.83% | Potency (MCC-13) | Potency (MCC-26)

CCC(=O)NC[C@H](Cc1ccc(OCCc2nc(-c3ccccc3)oc2C)cc1)NC(C)=CC(=O)c1ccc(C(F)(F)F)cc1
inactive: max response (CRL-7250) -13.2% | outcome (KB-3-1) | Potency (MCC-13) | Potency (MCC-26)

O=C1NC(=O)C(=Cc2ccc3nccnc3c2)S1
inactive: max response (HEK293) -10.3% | max response (HaCat [1]) -12.7% | max response (KB-3-1) -0.874% | max response (NIH3T3) -9.21% | Potency (MCC-13) | Potency (MCC-26)

CCCCCNC(=O)N1CCC(CN(Cc2ccc(Cl)cc2)Cc2ccc([N+](=O)[O-])s2)C1 (stereo not drawn)
inactive: max response (CRL-7250) -21% | max response (HaCat [1]) 2.36% | max response (NIH3T3) -17.3% | Potency (MCC-13) | Potency (MCC-26)

O=c1cc(-c2ccccc2)oc2cc(O)c(O)c(O)c12
inactive: max response (HEK293) -21.5% | max response (HaCat [1]) 1.36% | max response (KB-3-1) -0.922% | max response (NIH3T3) -19.1% | Potency (MCC-13) | Potency (MCC-26)

N#CC(=C(N)Sc1ccccc1N)C(C#N)=C(N)Sc1ccccc1N
inactive: max response (CRL-7250) -7.68% | max response (NIH3T3) -4.19% | Potency (MCC-13) | Potency (MCC-26)

O=c1cc(-c2ccc(O)cc2)oc2cc(O)cc(O)c12
inactive: max response (CRL-7250) -23.1% | max response (HaCat [1]) -20% | max response (KB-3-1) 3.99% | Potency (MCC-13) | Potency (MCC-26)

COc1cc2ncnc(Nc3ccc(F)c(Cl)c3)c2cc1OCCCN1CCOCC1
inactive: max response (HaCat [1]) -57.3% | max response (KB-3-1) -3.97% and -1.38% and 3.83% | max response (NIH3T3) -12.1% and -4.13% | Potency (MCC-26)
active: Potency (HEK293) 7.62 µM and 16.8 µM | Potency (HaCat [1]) 531 nM and 2.06 µM

CN(C)Cc1cccc(N=C(c2ccccc2)c2c(O)[nH]c3cc(C(=O)N(C)C)ccc23)c1
active: Potency (CRL-7250) 20.9 µM
inactive: max response (HaCat [1]) -49.2% | max response (KB-3-1) -15% | Potency (MCC-13)

CC(=O)OC1C(C)OC(Oc2c(-c3ccc(O)cc3)oc3cc(O)cc(O)c3c2=O)C(O)C1OC(C)=O (stereo not drawn)
inactive: max response (CRL-7250) -21.1% | max response (KB-3-1) 7.1% | Potency (MCC-13) | Potency (MCC-26)

COc1cc2c(cc1OC)CN(CCc1ccc(NC(=O)c3cc(OC)c(OC)cc3NC(=O)c3cnc4ccccc4c3)cc1)CC2
inactive: max response (HEK293) -20.5% | max response (HaCat [1]) -17.1% | outcome (KB-3-1) | Potency (MCC-13) | Potency (MCC-26)
active: Potency (HEK293) 11.4 µM

NC(=O)[C@@H](CCC(F)(F)F)N(Cc1ccc(-c2ncon2)cc1F)S(=O)(=O)c1ccc(Cl)cc1
inactive: max response (CRL-7250) -21.3% | max response (HaCat [1]) -0.733% | max response (KB-3-1) -20.8% | Potency (MCC-13) | Potency (MCC-26)

Cc1ccc([C@@H]2O[C@H](CO)[C@@H](O)[C@H](O)[C@@H]2O)cc1Cc1ccc(-c2ccc(F)cc2)s1
inactive: outcome (HaCat [1]) | outcome (KB-3-1) | outcome (NIH3T3) | outcome (HACAT [2]) | Potency (MCC-13) | Potency (MCC-26)
active: Potency (HEK293) 14.8 µM

CC1(C)O[C@H]2C[C@@H]3[C@H]4CCC5=CC(=O)C=C[C@]5(C)[C@@]4(F)[C@@H](O)C[C@]3(C)[C@]2(C(=O)CO)O1
inactive: outcome (P93_24) | outcome (PC15) | Potency (PC26) | outcome (PC49) | Potency (SC27B) | outcome (TAB109) | Potency (TAB113) | Potency (TAB165) | max response (CRL-7250) -11.3% | max response (HaCat [1]) -12.9% | max response (KB-3-1) 1.25% | Potency (MCC-13) | Potency (MCC-26)
